Results from PubChem BioAssay AID1117282 (The Scripps Research Institute Molecular Screening Center, 2014).
This is one part of the list. A number with no mark means an inactive call.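 The calls were made as follows: active = mean inhibition across replicates above a set limit taken from the earlier primary screen (cut at about 11% in these data); inactive = the rest.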

What follows are molecules tested against RNA-editing ligase 1, mitochondrial (Trypanosoma brucei brucei) (UniProt P86926) (assay: TbREL1 RNA ligase inhibitors, confirmation, biochemical, FRET fluorescence, triplicate (AID 1117282;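 also: 0% = REL1 with substrate and DMSO and 100% = REL1 plus control inhibitor NSC42067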)). Conditions: TbREL1 RNA ligation, at 9.66 µM, hits give high values.
Sequence of RNA-editing ligase 1, mitochondrial (Trypanosoma brucei brucei) (P86926 whole entry, looked up): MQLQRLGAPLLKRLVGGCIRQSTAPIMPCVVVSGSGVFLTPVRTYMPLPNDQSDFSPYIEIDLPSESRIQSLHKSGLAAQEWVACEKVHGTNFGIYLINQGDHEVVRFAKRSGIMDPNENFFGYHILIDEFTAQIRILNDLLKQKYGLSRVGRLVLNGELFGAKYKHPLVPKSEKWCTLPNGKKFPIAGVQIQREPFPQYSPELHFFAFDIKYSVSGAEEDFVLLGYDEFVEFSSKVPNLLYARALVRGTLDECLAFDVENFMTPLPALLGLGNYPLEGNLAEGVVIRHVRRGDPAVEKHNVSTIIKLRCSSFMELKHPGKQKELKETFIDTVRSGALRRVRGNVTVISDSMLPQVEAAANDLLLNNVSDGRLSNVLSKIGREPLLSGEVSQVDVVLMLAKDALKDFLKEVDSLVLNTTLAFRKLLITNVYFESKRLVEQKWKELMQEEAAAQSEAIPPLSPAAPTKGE

SMILES	inhibition [%]
CN1CCN(c2cc(N3CCNCC3)ccc2[N+](=O)[O-])CC1	9.79
CC1CCCCN1Cc1cccnc1 (stereo not drawn)	5.17
O=c1[nH]c2ccccc2n1C1CCN(C(c2ccccc2)c2nnnn2Cc2ccccc2)CC1 (stereo not drawn)	1.44
